Source: PubChem (several laboratories)
Only some compounds are listed: those with a hit (about 2.6% of all), similar ones and a draw of the others.
Jurkat NFkB inh = inhibitors of the PMA/ionomycin-induced NF-kB reporter in Jurkat cells; inhibition, % at 4 µM; 330,000 compounds, 0.53% hits; PMA/ionomycin-induced NF-kB luciferase reporter, luminescence; in the data active = inhibition above about 50%
Cardio protect = modulators protecting cardiomyocytes from myocardial damage; H9c2 cardiomyocytes, H2O2 injury protection, ATPLite, 2 h; protection from H2O2 cell death, % at 20 µM; 360,000 compounds, 0.63% hits;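 active = compounds giving at least 50% protection of heart cells from peroxide-induced death in the single-dose screen, raw or plate-pattern-corrected value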
H9c2 TAG inh = triacylglycerol accumulation inhibition; H9c2 cells, Nile Red lipid (TAG) fluorescence; cells loaded with 200 µM oleic acid; inhibition, % at 12.5 µM; 230,000 compounds, 0.66% hits;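 active = pattern-corrected inhibition of lipid staining of at least 50% with the nuclear-stain viability signal not falling by more than 50%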
NR2F2 inh = NR2F2 (human) inhibition, primary screen | P24468 | HEK293T NGFI-A luciferase reporter, luminescence | inhibition, % at 8.6 µM | 370,000 compounds, 0.7% hits;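 active = inhibition above a per-plate cutoff, mean inhibition of test wells between control levels plus 3 SD, cut at about 38% in these data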;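 note: cells cotransfected with COUP-TFII expression vector driving the NGFI-A reporter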
Target sequence (P24468 whole entry, looked up): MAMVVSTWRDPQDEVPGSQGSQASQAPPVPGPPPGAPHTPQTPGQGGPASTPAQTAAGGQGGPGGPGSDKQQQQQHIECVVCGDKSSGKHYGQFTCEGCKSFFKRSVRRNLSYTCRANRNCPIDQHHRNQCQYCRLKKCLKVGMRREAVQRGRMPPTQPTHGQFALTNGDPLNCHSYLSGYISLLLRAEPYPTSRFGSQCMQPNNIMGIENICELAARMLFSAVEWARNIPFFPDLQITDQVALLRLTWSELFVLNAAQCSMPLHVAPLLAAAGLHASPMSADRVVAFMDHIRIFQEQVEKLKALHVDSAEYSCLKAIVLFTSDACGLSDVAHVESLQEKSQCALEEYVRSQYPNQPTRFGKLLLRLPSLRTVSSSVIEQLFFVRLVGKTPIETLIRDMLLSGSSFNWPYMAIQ
Gli-Sufu block = antagonists of Gli-Sufu signaling | Sufu-KO-LIGHT fibroblasts, Gli luciferase reporter luminescence | inhibition, % at 5 µM | 340,000 compounds, 0.74% hits | AID 588413;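 active = inhibition above about 55%, limit read from the data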
697 NFkB inh = inhibitors of the PMA/ionomycin-induced NF-kB reporter in 697 B cells; 697 B-cell NF-kB luciferase reporter, 16 h; inhibition, % at 4 µM; 330,000 compounds, 0.33% hits; AID 435022; in the data active = inhibition above about 35%
Numbers stand for hits; 0 = inactive; - = no result given.

SMILES	Jurkat NFkB inh	Cardio protect	H9c2 TAG inh	NR2F2 inh	Gli-Sufu block	697 NFkB inh
O=C(Nc1ccc2ccccc2c1)C1CC2CCC1C2 (stereo not drawn)	-	-	-	0	-	-
O=C(Nc1cc(=O)c2ccccc2o1)N1CCCCC1	0	104	-	0	0	0
C/C(=N\NC(=O)c1cccnc1)c1ccc(OC2OCCOC2Oc2ccc(/C(C)=N/NC(=O)c3cccnc3)cc2)cc1 (stereo not drawn)	0	53	-	0	0	0
COC(=O)c1c(C)[nH]c(C(=O)COc2ccc3ccc(=O)oc3c2)c1C	0	81	0	0	0	0
COc1ccc(Cc2n[nH]c(=O)c3ccccc23)cc1OC	0	61.9	0	0	0	0
O=C(CSc1nc2ccccc2c(=O)[nH]1)Nc1cccc([N+](=O)[O-])c1	0	53	0	0	0	0
O=c1[nH]cnc2nn(C3OC(CO)C(O)C3O)nc12 (stereo not drawn)	-	-	-	0	-	-
CC1=[N+](C)c2c(ccc3cccnc23)C1(C)C	-	0	0	77.2	87.1	-
C/C(=N/NC(=O)c1cccs1)c1cccc(NC(=O)C2CC2)c1	0	58	0	0	0	0
Cc1cc(C(=O)N/N=C/c2c(C)[nH]n(-c3ccccc3)c2=O)n[nH]1	0	0	-	0	0	0
On1onc2c3cc(-c4ccccc4)nc3ccc21	0	0	-	0	65	0
COC(=O)c1ccc2nc(-c3ccco3)c(Cc3ccsc3)n2c1	-	-	-	0	-	-
O=C(N/N=C/c1ccc(O)cc1O)NC12CC3CC(CC(C3)C1)C2	0	52	-	0	0	0
O=c1[nH]nc(Cc2ccccc2)c2ccccc12	0	64.3	0	0	0	0
OC[C@@H]1CC[C@@H]2O[C@H](CCc3ccc(-c4ccc(F)cc4)cc3)[C@@H](n3cc(C4CC4)nn3)C[C@@H]2O1	-	-	-	0	-	-
COc1cccc(C(=O)Nc2nnc(-c3ccc(Cl)cc3)o2)c1	0	67	0	0	0	0
COC(=O)c1ccccc1NC(=O)c1nc2nc(C)cc(C)n2n1	0	61	0	0	0	0
COc1cc2c(C#CCCO)c(-c3ccc(C#N)cc3)oc(=O)c2cc1OC	0	0	0	0	0	0
CCCn1c(NC(=O)c2ccccc2)nc(Cc2ccccc2)c1Cc1ccccc1	-	-	-	0	-	-
CC(=O)Nc1ccc(S(=O)(=O)Nc2cccc3cccnc23)cc1	0	0	-	0	0	0
Cc1ccccc1CNC1CCC12CCC(c1ccccc1)CC2 (stereo not drawn)	-	-	-	0	-	-
CC(=O)c1ccc(C(=O)Nc2nnc(-c3ccc(Cl)cc3)o2)cc1	0	66	0	0	0	0
CCOc1cccc(/C=N\NC(=O)c2cnccn2)c1O	-	-	-	0	-	-
O=S1(=O)c2ccc(Br)cc2OC[C@H](c2ccccc2)N1Cc1ccccc1	-	-	-	0	-	-
CN1C(=O)/C(=C/c2coc3ccc(O)cc3c2=O)SC1=S	0	0	0	0	0	0
SMILES	Jurkat NFkB inh	Cardio protect	H9c2 TAG inh	NR2F2 inh	Gli-Sufu block	697 NFkB inh
COc1ccc(-c2nc(NC(=O)c3ccc(OCC(=O)N4CCOCC4)c(OC)c3)sc2C)cc1	0	62	-	0	0	0
CN(Cc1ccco1)C(=O)c1cccc2c1C(=O)N(Cc1cccnc1)C2	-	-	-	0	-	-
COC(=O)[C@]12C[C@H](CC(=O)NCCCCc3ccccc3)C(=O)N(Cc3ccccc3)C1=C[C@H](C(C)C)O[C@@H]2C1CC1	-	-	-	0	-	-
COC(=O)[C@]12C[C@H](CC(=O)NCc3cccc(C(F)(F)F)c3)C(=O)N(Cc3cccc4ccccc34)C1=C[C@H](C1CCCC1)O[C@@H]2C	-	-	-	0	-	-
CCOc1ccccc1-c1nc(CN2CCN(C(=O)c3ccco3)CC2)c(C)o1	0	0	-	0	0	0
O=C1OCCN1C(=O)[C@H]1[C@H](c2ccc([N+](=O)[O-])cc2)C(c2ccc(F)cc2)=NN1c1ccc(Br)cc1	-	51.5	0	0	0	0
O=c1[nH]c2cccc(F)c2n2cccc12	0	51	-	0	0	0
COC(=O)C1=C(C)N(Cc2ccc(C(F)(F)F)cc2)C(=NCc2ccccc2)NC1c1ccccc1 (stereo not drawn)	-	-	-	0	-	-
COc1ccc(N(C(=O)CCl)C(C(=O)NCCc2ccccc2)c2cccs2)cc1Cl (stereo not drawn)	-	0	-	0	96	-
O=C(N[C@H]1C/C=C\C[C@H](CC(=O)N(CCO)Cc2ccccc2)C(=O)N[C@@H](c2ccccc2)COC1=O)OCC1c2ccccc2-c2ccccc21	0	0	0	-	66.5	0
Cc1sc2nc(COC(=O)c3ccc(O)cc3)[nH]c(=O)c2c1C	0	0	0	0	0	0
O=C(Nc1ccc2c(c1)OCO2)NC1CCN(S(=O)(=O)c2ccc(F)cc2)CC1	-	-	-	0	-	-
Cc1cc(C(=O)N/N=C/c2cc([N+](=O)[O-])ccc2O)c2ccccc2n1	0	56	-	0	0	0
COc1cccc(/C=N/NC(=O)c2ccncc2)c1OC(=O)c1ccc(Br)cc1	0	55.2	-	-	0	0
COc1ccc(C2C(C(=O)Nc3ccc(F)cc3F)CCC(=O)N2c2ccc(OC)cc2)cc1 (stereo not drawn)	-	-	-	0	-	-
COc1ccc(Nc2nc(N3CCOCC3)nc(N3CCOCC3)n2)cc1	0	0	-	0	0	0
c1ccc(N2CCOCC2)c(Nc2nc3ccccc3n3cnnc23)c1	0	81	0	0	0	0
COc1ccc(NC(=O)C2CCCO2)cc1 (stereo not drawn)	0	0	0	0	0	0
COc1cc(OC)cc(C(=O)Nc2ccc(C(=O)Nc3ccccc3OC)cc2)c1	0	51	0	0	0	0
O=c1cc(C(Cl)(Cl)Cl)oc2c1ccc1ccccc12	0	0	0	0	65	0
COC(=O)[C@]12CCCCC=C1N(Cc1ccc(OC)cc1)C(=O)[C@@H]2CC(=O)NCc1ccc(OC)c(OC)c1	-	-	-	0	-	-
COC(=O)Cc1nnn2c1[C@@H](C)[C@@H](c1ccccc1Br)OC[C@@H]2c1ccccc1	-	-	-	0	-	-
Cc1ccc(O)c(N=Nc2ccc(S(=O)(=O)N3CCCC3)cc2)c1	0	0	0	0	0	0
O=C(N[C@@H](Cc1cccnc1)C(=O)N1CCC[C@H]1C(=O)NCCc1ccccc1Cl)c1ccccc1	-	-	-	0	-	-
CC(C)c1ncc(C(O)c2ccccc2)n1C (stereo not drawn)	0	0	0	0	0	0
COC(=O)c1cccc(OC[C@@H](O)CN2CCC(C(O)(c3ccccc3)c3ccccc3)CC2)c1	-	-	-	0	-	-
CCCNC(=O)c1ccc2c(=O)c(O)c(-c3ccc(C)cc3)[nH]c2c1	0	54	0	0	0	0
CN(CC(=O)Nc1ccccc1Cl)C(=O)CCc1nc2ccccc2c(=O)[nH]1	0	64.0	0	0	0	0
COC(=O)[C@]12C[C@H](CC(=O)NCc3cccc4ccccc34)C(=O)N(CCc3ccc(OC)c(OC)c3)C1=C[C@H](C(C)(C)C)O[C@@H]2C	-	-	-	0	-	-
